In PubChem BioAssay AID624167 (Sanford-Burnham Center for Chemical Genomics, 2012):

assay: Peg3 promoter luciferase inhibitors, potency, dose response, cell-based, HeLa, CREF/GAPDH counter-screen panel (AID 624167); settings: CREF/GAPDH counter-screens; run 2, dose range 1, at 100 µM (top of the series)

Structure (SMILES) | inhibition
Cc1ccc(/C=C2\SC(=S)N(CCCC(=O)NNC(=O)c3ccccc3O)C2=O)cc1 | 69.2%
O=C1C=CC(=O)N1c1ccc(-c2nc3ccccc3o2)cc1 | 90.3%
CN(C)c1c([N+](=O)[O-])cc(N2C(=O)C=CC2=O)cc1[N+](=O)[O-] | 98.5%
Cc1ccc(/C=C2\SC(=S)N(CCCC(=O)Nc3ccccn3)C2=O)cc1 | 76.5%
CCc1ccc(/C=C2\SC(=S)N(CCCC(=O)Nc3ccccn3)C2=O)cc1 | 25.6%
Cc1oc(-c2ccc3c(c2)OCCO3)cc1C(=O)O | 97.9%
CCCC(=O)NC(c1ccc(C(C)C)cc1)c1ccc2cccnc2c1O (stereo not drawn) | 45.7%
NC(C(=O)O)C1ON=C(Cl)C1O (stereo not drawn) | 70.1%
O=C(CNc1ccccc1)N/N=C/c1c(O)ccc2ccccc12 | 63.7%
Cc1ccsc1/C=N/Nc1cccc(C(=O)O)c1 | 96.5%
Cc1cc(NC(c2ccc(Cl)cc2)c2ccc3cccnc3c2O)no1 (stereo not drawn) | 55.8%
CC(=O)c1sc2c(c1OC(=O)c1ccc(Cl)cc1Cl)c(=O)n(-c1ccccc1)c(=S)n2-c1ccccc1 | 79.3%
CCC(c1ccc(O)c(O)c1)C(CC)c1ccc(O)c(O)c1 (stereo not drawn) | 99.5%
Cc1cc(C)c(C)c(S(=O)(=O)N2CCN(C(=O)c3cc(=O)[nH]c4ccccc34)CC2)c1C | 80.6%
COc1ccc(Nc2ncnc3ccc(Br)cc23)c(OC)c1 | 93.7%
CCSc1nc2ccccc2n1C(=O)/C=C\c1ccc(OC)c(OC)c1 | 81.2%
Cc1cc(Br)ccc1NC(=O)CNC(=O)Cn1ncc(Cl)c(Cl)c1=O | 98.9%
COc1ccc(N(C(=O)CCl)C(C(=O)NC2CCCCC2)c2cccnc2)cc1 (stereo not drawn) | 82.8%
